Common to all, as to assay: HT-SELEX; high values mean tight binding
Holding throughout (settings): protein: recombinant; vector His6-GST; dsDNA, one strand shown

The target of test [1] is T1, SALL4 ZFC4 WT (HT-SELEX) (Mus musculus, UniProt Q8BX22 870-940).
T1 sequence: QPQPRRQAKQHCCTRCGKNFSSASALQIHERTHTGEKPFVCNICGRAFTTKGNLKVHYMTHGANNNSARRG
A digest of the protocol:
(§1)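 Purified recombinant mouse SALL4 zinc finger cluster 4 (residues 870–940, 1 µg) and library DNA (1.5 µg first cycle, 200 ng later) were incubated for 10 min at room temperature in 100 µl of 10 mM Tris–HCl pH 7.5, 50 mM NaCl, poly(dI-dC) and DTT. After Ni2+ bead capture and up to 6 triplicate cycles of selection, DNA was MiSeq-sequenced and scanned for 6-mers. Binding signal is the fold change in each canonical k-mer's read fraction relative to the initial random library.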

The target in test [2] is T2, SALL4 ZFC4 R900W (HT-SELEX) (Mus musculus, UniProt Q8BX22 870-940, R900W).
T2 sequence: T1 sequence with R31W
A digest of the protocol: as §1

Test [3] addresses T3, SALL4 ZFC4 G921D (HT-SELEX) (Mus musculus, UniProt Q8BX22 870-940, G921D).
T3 sequence: T1 sequence with G52D
A digest of the protocol: as §1

Numbering of substitutions follows the chain as printed.

For 30 sequences, binding signal results are on record in PMC9838217, “Structure of SALL4 zinc finger domain reveals link between AT-rich DNA binding and Okihiro syndrome”.

As to ACGTGA, the binding signal is 0.774 ± 0.0226 fold-change vs cycle 0 in test [1], 0.876 ± 0.021 fold-change vs cycle 0 in test [2] and 0.931 ± 0.0233 fold-change vs cycle 0 in test [3].

Consider AACCAC, for which the binding signal was 0.74 ± 0.0275 fold-change vs cycle 0 in test [1], 0.83 ± 0.0479 fold-change vs cycle 0 in test [2] and 0.879 ± 0.0101 fold-change vs cycle 0 in test [3].

With CACATG, the binding signal in test [1] is 0.752 ± 0.0217 fold-change vs cycle 0; in test [2], 0.8671 ± 0.00649 fold-change vs cycle 0; in test [3], 0.925 ± 0.0436 fold-change vs cycle 0.

Consider AAAAAT, for which the binding signal in test [1] was 3.83 ± 0.465 fold-change vs cycle 0; in test [2], 2.16 ± 0.197 fold-change vs cycle 0; in test [3], 1.9 ± 0.223 fold-change vs cycle 0.

For TCACCA, the values for the binding signal in test [1], in test [2] and in test [3] were 0.829 ± 0.0293 fold-change vs cycle 0, 0.931 ± 0.0104 fold-change vs cycle 0 and 0.988 ± 0.0172 fold-change vs cycle 0, respectively.

Regarding GTGATA, the binding signal was determined as 1.42 ± 0.0582 fold-change vs cycle 0 in test [1], 1.47 ± 0.0649 fold-change vs cycle 0 in test [2] and 1.39 ± 0.0928 fold-change vs cycle 0 in test [3].

Turning to TTCCAA, the binding signal in test [1] turned out to be 1.24 ± 0.0535 fold-change vs cycle 0; in test [2], 1.32 ± 0.0456 fold-change vs cycle 0; in test [3], 1.29 ± 0.0721 fold-change vs cycle 0.

With ATAATG, the binding signal in test [1] came to 2.28 ± 0.148 fold-change vs cycle 0; in test [2], 2.02 ± 0.123 fold-change vs cycle 0; in test [3], 1.81 ± 0.182 fold-change vs cycle 0.

Regarding GGAGCA, the binding signal in test [1] was 0.352 ± 0.0189 fold-change vs cycle 0; in test [2], 0.423 ± 0.00792 fold-change vs cycle 0; in test [3], 0.543 ± 0.05 fold-change vs cycle 0.

Consider CGAAAC, for which the binding signal in test [1] stood at 0.59 ± 0.0153 fold-change vs cycle 0; in test [2], 0.676 ± 0.0229 fold-change vs cycle 0; in test [3], 0.748 ± 0.0402 fold-change vs cycle 0.

As for GGGGAA, the binding signal was determined as 0.462 ± 0.0251 fold-change vs cycle 0 in test [1], 0.532 ± 0.0365 fold-change vs cycle 0 in test [2] and 0.614 ± 0.0545 fold-change vs cycle 0 in test [3].

With CTAACC, the binding signal in test [1] was 0.863 ± 0.0299 fold-change vs cycle 0; in test [2], 0.983 ± 0.0562 fold-change vs cycle 0; in test [3] it was 1.01 ± 0.0396 fold-change vs cycle 0.

Consider CAATGC, for which the values for the binding signal in test [1], in test [2] and in test [3] were 0.595 ± 0.019 fold-change vs cycle 0, 0.673 ± 0.0218 fold-change vs cycle 0 and 0.807 ± 0.0224 fold-change vs cycle 0, respectively.

For TGTTAA, the results for the binding signal in test [1], in test [2] and in test [3] were 1.94 ± 0.0917 fold-change vs cycle 0, 2 ± 0.113 fold-change vs cycle 0 and 1.77 ± 0.143 fold-change vs cycle 0, respectively.

For the sequence ATTCCC, the binding signal came out at 0.877 ± 0.0328 fold-change vs cycle 0 in test [1], 0.943 ± 0.055 fold-change vs cycle 0 in test [2] and 0.984 ± 0.0201 fold-change vs cycle 0 in test [3].

Turning to AGGTCC, the binding signal in test [1] turned out to be 0.419 ± 0.0296 fold-change vs cycle 0; in test [2] it was 0.53 ± 0.0164 fold-change vs cycle 0; in test [3], 0.632 ± 0.0514 fold-change vs cycle 0.

Regarding TCAAGA, the binding signal worked out at 1.32 ± 0.0482 fold-change vs cycle 0 in test [1], 1.49 ± 0.0445 fold-change vs cycle 0 in test [2] and 1.4 ± 0.0701 fold-change vs cycle 0 in test [3].

Take CCTAGG: the binding signal was found to be 0.46 ± 0.0474 fold-change vs cycle 0 in test [1], 0.588 ± 0.0412 fold-change vs cycle 0 in test [2] and 0.669 ± 0.0278 fold-change vs cycle 0 in test [3].

Consider GTCCAC, for which the binding signal in test [1] worked out at 0.374 ± 0.044 fold-change vs cycle 0; in test [2], 0.454 ± 0.026 fold-change vs cycle 0; in test [3] it was 0.569 ± 0.0681 fold-change vs cycle 0.

In the case of AAGTCA, the values for the binding signal in test [1], in test [2] and in test [3] were 1.3 ± 0.0493 fold-change vs cycle 0, 1.46 ± 0.0531 fold-change vs cycle 0 and 1.35 ± 0.0928 fold-change vs cycle 0, respectively.

As for TCAGGA, the binding signal turned out to be 0.887 ± 0.0551 fold-change vs cycle 0 in test [1], 1.02 ± 0.0319 fold-change vs cycle 0 in test [2] and 1.03 ± 0.0207 fold-change vs cycle 0 in test [3].

For the sequence TAGGGA, the binding signal in test [1] came to 0.931 ± 0.0124 fold-change vs cycle 0; in test [2] it was 0.998 ± 0.0215 fold-change vs cycle 0; in test [3], 1.02 ± 0.0328 fold-change vs cycle 0.

AATAGT: the binding signal in test [1] worked out at 1.96 ± 0.0795 fold-change vs cycle 0; in test [2], 1.94 ± 0.0794 fold-change vs cycle 0; in test [3] it was 1.77 ± 0.136 fold-change vs cycle 0.

Regarding ATCCTA, the values for the binding signal in test [1], in test [2] and in test [3] were 1.48 ± 0.0397 fold-change vs cycle 0, 1.6 ± 0.0899 fold-change vs cycle 0 and 1.46 ± 0.117 fold-change vs cycle 0, respectively.

With AGGCAG, the binding signal in test [1] was 0.306 ± 0.00652 fold-change vs cycle 0; in test [2], 0.366 ± 0.0295 fold-change vs cycle 0; in test [3], 0.484 ± 0.0834 fold-change vs cycle 0.

For GGAAAA, the binding signal stood at 1.11 ± 0.0508 fold-change vs cycle 0 in test [1], 1.13 ± 0.0572 fold-change vs cycle 0 in test [2] and 1.12 ± 0.0269 fold-change vs cycle 0 in test [3].

On to CCTGTA, for which the binding signal was 0.809 ± 0.0421 fold-change vs cycle 0 in test [1], 0.915 ± 0.0586 fold-change vs cycle 0 in test [2] and 0.974 ± 0.0591 fold-change vs cycle 0 in test [3].

On to AAATCT, for which the binding signal is 1.82 ± 0.0976 fold-change vs cycle 0 in test [1], 1.85 ± 0.0812 fold-change vs cycle 0 in test [2] and 1.72 ± 0.124 fold-change vs cycle 0 in test [3].

Consider CAAGTC, for which the binding signal in test [1] came to 0.742 ± 0.0124 fold-change vs cycle 0; in test [2], 0.878 ± 0.025 fold-change vs cycle 0; in test [3], 0.942 ± 0.0196 fold-change vs cycle 0.

Take ATTCCG: the results for the binding signal in test [1], in test [2] and in test [3] were 0.646 ± 0.0192 fold-change vs cycle 0, 0.697 ± 0.0273 fold-change vs cycle 0 and 0.798 ± 0.0236 fold-change vs cycle 0, respectively.
